Twelve compounds from PubChem BioAssay can be followed below.

Calls of active or inactive are those of the source.

The target in one test is Albumin (Bos taurus) (UniProt P02769). The test can be described thus: bovine serum albumin binders on microarray, profiling panel, artefact control for SMM control protein annotation, biochemical, small-molecule microarray, Alexa647 label, 635/667 nm fluorescence (AID 1118).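 Also: score merges 667 nm emission intensity and signal-to-noise per printed compound spot.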 The settings on record: BSA-A647 binding, fluorescence 635 nm, higher = more signal.
Test [1] can be described thus: small-molecule microarray binders of probe aXIP, primary screen, biochemical, NeuroSMM set, 635/667 nm fluorescence (AID 1119).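 Also: probe is the protein aXip251-270 applied at 1 µg/mL to compound-printed slides; binding of probe to printed compounds measured as 667 nm fluorescence plus signal to noise.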 The following applies: higher = more signal, called active from +8 up or from −8 down.
The nature of test [2]: small-molecule binders of probe aNOTCH3, primary screen, biochemical, small-molecule microarray, 635/667 nm fluorescence (AID 1120).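 Also: probe is a biotin-tagged antibody raised against NOTCH3 rather than NOTCH3 protein; score merges spot fluorescence near 667 nm with spot signal to noise.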 The following applies: higher = more signal.
Test [3] is described as follows: small-molecule binders of probe aNOTCH2, primary screen, biochemical, small-molecule microarray, 635/667 nm fluorescence (AID 1121).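 Also: score merges feature fluorescence read at 667 nm with its signal to noise.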 The settings on record: higher = more signal.
Test [4] has as its target Carbonic anhydrase 2 (Homo sapiens) (UniProt P00918). Briefly: CAII small-molecule binders, profiling panel, biochemical, small-molecule microarray, Alexa647-labelled CAII (AID 1122). The settings on record: CAII-A647 binding fluorescence, higher = more signal.
Test [5] in a line: COS7 lysate on small-molecule microarray, probe aHis, 635 nm (AID 1123).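 Also: z-score combines 667nm fluorescence intensity with signal-to-noise per printed compound spot.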 The settings on record: COS7 cell lysate, fluorescence, higher = more signal.
Test [6] can be described thus: compound binding in COS7 lysate, probe aLAP1, primary screen, cell lysate, small-molecule microarray (AID 1124).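 Also: lysate comes from COS7 cells expressing LAP1 and is applied at 0.3 µg/mL; score merges spot fluorescence near 667 nm with signal-to-noise over triplicate slides.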 The following applies: probe aLAP1, fluorescence, higher = more signal.
Another test concerns Sam68 (KHDRBS1). The test can be described thus: Sam68 small-molecule binders, primary screen, biochemical, small-molecule microarray, 635 nm fluorescence (AID 1125).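 Also: score merges 667 nm channel intensity with signal to noise over triplicate slides.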 The following applies: small-molecule microarray binding, higher = more signal.
Test [7] concerns Chordin-like protein 2 (CHRDL2). Briefly: CHRDL2 small-molecule binders, primary screen, biochemical, small-molecule microarray, 635 nm fluorescence (AID 1126).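 Also: printed compound slides probed with Chrdl2 protein at 4 µg/mL for 1 h at 4 C; score merges 667 nm emission intensity with signal to noise over three replicate slides.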 The settings on record: small-molecule microarray binding, fluorescence 635 nm; higher = more signal.
Test [8] concerns the target Concanavalin-A (Canavalia ensiformis) (UniProt P02866). The test can be described thus: ConA small-molecule binders, primary screen, artefact control for SMM control protein annotation, biochemical, small-molecule microarray, Alexa647 label, 635 nm (AID 1127).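 Also: z combines 667 nm emission intensity with signal-to-noise across three replicate slides.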 The following applies: ConA-A647 binding fluorescence, higher = more signal.

Sequence of Concanavalin-A (Canavalia ensiformis) (P02866 whole entry, looked up): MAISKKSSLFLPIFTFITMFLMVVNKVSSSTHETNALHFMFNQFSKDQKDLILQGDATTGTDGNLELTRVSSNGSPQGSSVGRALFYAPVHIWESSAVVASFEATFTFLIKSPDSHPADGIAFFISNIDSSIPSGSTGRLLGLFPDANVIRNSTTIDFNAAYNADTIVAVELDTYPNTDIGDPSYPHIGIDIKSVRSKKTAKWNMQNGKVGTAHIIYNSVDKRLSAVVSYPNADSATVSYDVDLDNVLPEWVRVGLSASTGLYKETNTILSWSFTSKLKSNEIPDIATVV
Sequence of Albumin (Bos taurus) (P02769 whole entry, looked up): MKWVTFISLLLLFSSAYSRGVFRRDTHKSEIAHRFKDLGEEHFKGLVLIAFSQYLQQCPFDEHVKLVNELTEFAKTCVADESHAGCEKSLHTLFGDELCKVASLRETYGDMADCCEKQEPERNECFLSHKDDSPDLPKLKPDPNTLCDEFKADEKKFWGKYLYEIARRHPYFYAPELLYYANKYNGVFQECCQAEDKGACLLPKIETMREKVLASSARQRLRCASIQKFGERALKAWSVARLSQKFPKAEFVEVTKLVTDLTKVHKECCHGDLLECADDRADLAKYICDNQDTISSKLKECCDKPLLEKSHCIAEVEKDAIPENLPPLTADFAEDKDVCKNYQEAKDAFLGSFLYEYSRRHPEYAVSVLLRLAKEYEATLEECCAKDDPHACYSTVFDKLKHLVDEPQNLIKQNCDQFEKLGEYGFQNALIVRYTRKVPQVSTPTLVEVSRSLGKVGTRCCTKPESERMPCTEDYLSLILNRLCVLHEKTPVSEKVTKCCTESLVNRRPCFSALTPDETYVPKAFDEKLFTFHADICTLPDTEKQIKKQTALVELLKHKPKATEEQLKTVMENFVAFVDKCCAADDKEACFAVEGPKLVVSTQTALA

Consider `COc1cccc([C@H]2Oc3ccc(OC)cc3C(=NO[C@@H](C)c3cn([C@H](CO)Cc4ccccc4)nn3)[C@@H]2O)c1`, for which the composite z-score is 0.874 with Albumin (Bos taurus); -0.132 in [2]; -0.207 in test [3]; -0.0163 in [4]; 0.107 in test [5]; 0.664 in [6]. In addition, the figures for the composite z-score (with Sam68 (KHDRBS1); in test [7]; in test [8]) were -0.0592, -0.54 and 0.373, respectively. The composite Z-score in test [1] was 0.637 (inactive).
For the compound `COC(=O)[C@H](C)NC(=O)CCC1CC(OC(=O)NCc2ccc3c(c2)OCO3)CC2(CCCC(COC(=O)NCCc3ccccc3OC)O2)O1` (stereo not given in full), the composite z-score is 0.159 in the test with Albumin (Bos taurus); -0.125 in [2]; -0.0646 in [3]; 0.472 in test [4]; 1.36 in [5]; 0.117 in [6]. Also, the composite z-score in the test with Sam68 (KHDRBS1) was 0.735; in test [7] it was -0.0443; in test [8] it was -0.706. Further, the composite Z-score in test [1] was 0.0923 (inactive).
Take `C=COC[C@@H]1CN2[C@@H](CC[C@@H](C)[C@@H]2c2ccc(Br)cc2)C(=O)O1`: the composite z-score was 0.0494 with Albumin (Bos taurus); -0.161 in test [2]; -0.14 in test [3]; 0.0173 in [4]; 0.043 in test [5]; 0.008 in test [6]. Besides, the composite z-score is -0.0284 in the test on Sam68 (KHDRBS1), 0.407 in test [7] and -0.563 in [8]. For the same compound, the composite Z-score in test [1] is 0.686 (inactive).
Regarding `COC(=O)CC=C[C@@H](C)[C@@H](C=NOCC[C@@H]1C=C[C@H](OC(C)=O)[C@@H](COC(C)=O)O1)OC`, the composite z-score with Albumin (Bos taurus) is -0.395; in test [2], -0.0006; in test [3], -0.115; in test [4], -0.0197; in test [5], 0.849; in test [6] it was -0.0402. For the same compound, the composite z-score with Sam68 (KHDRBS1) is 0.411; in test [7], 0.432; in test [8], -0.319. Moreover, in [1], the composite Z-score is 0.181 (inactive).
With `Cc1ccc(S(=O)(=O)N[C@H]2COC(=O)CC=C[C@@H](C)COC(=O)CC=C[C@@H]2C)cc1`, the composite z-score was -1.17 with Albumin (Bos taurus); -0.163 in test [2]; -0.186 in test [3]; -0.41 in [4]; -0.688 in [5]; -0.209 in test [6]. Further, the composite z-score with Sam68 (KHDRBS1) is 0.393; in test [7] it was 1.23; in test [8], -0.351. The composite Z-score in [1] was -0.821 (inactive).
With `COc1ccc(O[C@@H]2[C@H](O)CO[C@@H]2C=Cc2ccccc2)cc1`, the composite z-score with Albumin (Bos taurus) is -0.0176; in test [2], -0.0343; in [3] it was -0.115; in [4] it was -0.053; in [5], -0.39; in test [6], 0.0909. The results for the composite z-score (in the test on Sam68 (KHDRBS1); in [7]; in test [8]) were 0.0255, 0.211 and 0.37, respectively. In addition, in test [1], the composite Z-score is 0.0831 (inactive).
For `O=C1CCCC=C1C(O)CCOC(c1ccccc1)(c1ccccc1)c1ccccc1` (stereo not given), the composite z-score in the test with Albumin (Bos taurus) is 0.404; in test [2] it was -0.158; in test [3] it was -0.169; in test [4], -0.252; in [5], -0.447; in [6], -0.146. In addition, the composite z-score in the test with Sam68 (KHDRBS1) is -1.52; in test [7], -0.0466; in test [8], -0.542. For the same compound, in [1], the composite Z-score is 0.142 (inactive).
In the case of `COC(=O)[C@H](C)NC(=O)CCC1CC(OC(=O)NCCc2ccc(F)cc2)CC2(CCCC(COC(=O)NCc3cccc(C(F)(F)F)c3)O2)O1` (stereo not given in full), the composite z-score with Albumin (Bos taurus) was 0.0516; in test [2], 0.133; in test [3], -0.0652; in [4], 0.193; in [5], 0.702; in test [6], -0.363. Also, the composite z-score with Sam68 (KHDRBS1) was 0.267; in test [7], 0.208; in test [8], 0.401. Besides, the composite Z-score in [1] was 0.116 (inactive).
For `CO[C@H]1COC(=O)[C@@H](Cc2ccccc2)NC(=O)[C@@H](C)COC(=O)CCC[C@@H]1C`, the composite z-score is 0.516 with Albumin (Bos taurus); 0.0257 in test [2]; -0.132 in test [3]; -0.248 in test [4]; 0.0267 in [5]; -0.0452 in test [6]. Besides, the composite z-score in the test with Sam68 (KHDRBS1) was 0.179; in [7] it was 0.295; in [8] it was -0.171. For the same compound, the composite Z-score in test [1] is -0.112 (inactive).
Regarding `Cn1c(=O)n2n(c1=O)[C@H]1[C@H](O)[C@@H]3O[C@@H]3C(=O)[C@H]1CC2`, the composite z-score with Albumin (Bos taurus) is -0.161; in test [2] it was -0.172; in [3] it was -0.124; in [4], -0.0126; in [5] it was -0.0596; in test [6], 0.0837. Further, the composite z-score in the test with Sam68 (KHDRBS1) turned out to be 0.327; in test [7] it was 0.387; in [8], 0.513. For the same compound, in test [1], the composite Z-score was -0.301 (inactive).
Turning to `O=C1[C@H]2[C@H]3[C@H](O)[C@H](O)CC(=NOCc4ccccc4)[C@@H]3CC[C@H]2C(=O)N1Cc1ccc2c(c1)OCO2`, the composite z-score with Albumin (Bos taurus) is 0.0462; in [2], 0.0306; in test [3] it was -0.0131; in test [4], 0.618; in [5], -0.0974; in [6] it was -0.0389. The composite z-score in the test on Sam68 (KHDRBS1) is -0.0391; in test [7], 0.124; in [8], -0.0139. Further, in test [1], the composite Z-score was 0.0289 (inactive).
With `CC(C)(C)N1C(=O)[C@H]2[C@H]3[C@H](O)C=CC(=O)[C@@H]3CC[C@H]2C1=O`, the composite z-score with Albumin (Bos taurus) was -0.161; in test [2] it was -0.0584; in test [3], 0.0098; in test [4] it was -0.0943; in test [5] it was -0.463; in [6], 0.632. Also, the composite z-score is -0.0221 in the test with Sam68 (KHDRBS1), 0.311 in [7] and 0.607 in [8]. Further, in test [1], the composite Z-score is 0.913 (inactive).
